High-throughput results from PubChem BioAssay.
Shown are actives, neighbours in structure and some others; about 4.3% of the full set was active somewhere.
Wnt bcat act – Wnt/beta-catenin pathway activators, primary screen, cell-based, plate reader, single point | Wnt/beta-catenin reporter cell assay, activator | activation, % at 9.35 µM | actives 1.2% (n = 300,000); in the data active = activation above about 30%, passing the limit was not always enough; inconclusive = no clear call, values can overlap the other calls
FGF22 binding – binders of human FGF22 protein, primary screen, FGF22 synaptogenesis inhibitor project, biophysical, thermal shift, single point; actives 1.5% (n = 340,000); activity (Tm shift, normalised), % at 9.99 µM; recombinant FGF22 thermal shift, SYPRO orange fluorescence; percent of sucrose octasulfate shift, DMSO zero;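 active = mean Tm shift, scaled 0 neutral to 100 positive control, at about 1.3% or above, every replicate too, limit read from the data; inconclusive = no clear call, values can overlap the other calls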
Target sequence (Q9HCT0 whole entry, looked up): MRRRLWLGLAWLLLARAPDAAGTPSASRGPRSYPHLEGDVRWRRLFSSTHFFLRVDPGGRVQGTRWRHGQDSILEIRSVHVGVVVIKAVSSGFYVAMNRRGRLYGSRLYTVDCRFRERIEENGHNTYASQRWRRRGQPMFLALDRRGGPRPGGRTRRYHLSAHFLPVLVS
MITF act – activators of MITF-driven TRPM1 promoter reporter, primary screen, cell-based, SK-MEL-5, luciferase, single point | SK-MEL-5 TRPM1-promoter luciferase, 24 h; % of positive control, neutral wells = 0 | activation, % at 12.5 µM | actives 0.75% (n = 300,000) | AID 588334, 2011;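 active = mean activation of at least 80% with every replicate also reaching 80%; inconclusive = mean reaches 80% but some replicate falls short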
SMARCA2 act – SMARCA2 (BRM) function activators, primary screen, cell-based, luminescence, high throughput. AID 652017, 2013. activation, % at 9.1 µM. actives 1% (n = 370,000). MG213 cells, MMTV-luciferase reporter, dexamethasone, overnight; in the data active = activation above about 7.8%
MLL AF4-AF9 inh – inhibitors of AF4 peptide binding to AF9, primary screen, biochemical, AlphaScreen, biotin-AF4 peptide, FLAG-AF9, single point | Protein AF-9 (Homo sapiens), P42568 | AID 651704, 2012 | actives 0.47% (n = 350,000) | inhibition, % at 10 µM;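 active = every replicate reaching a set inhibition limit, whatever the replicate mean, cut at about 25% in these data; inconclusive = mean inhibition reaches that limit but some replicates miss it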
esBAF inh – Bmi1 luciferase reporter increase in mESCs, primary screen, esBAF inhibitor project, mouse ES cells, Bmi1 luciferase knock-in, single point; 24 h; 100% = twice the neutral-well signal; AID 602393, 2012; actives 2% (n = 350,000); reporter increase, % at 12.5 µM; in the data active = activation above about 40%; inconclusive = no clear call, values can overlap the other calls;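 note: a rise in the Bmi1 reporter signal indicates esBAF inhibition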
Numbers stand for hits; . = inactive; ? = inconclusive; / = no result shown.

SMILES	Wnt bcat act	FGF22 binding	MITF act	SMARCA2 act	MLL AF4-AF9 inh	esBAF inh
O=C(NC(=S)Nc1ccccn1)c1ccccc1	39	.	.	.	.	.
O=C(NCCc1cnn(-c2ccccc2)c1)c1cc(COc2c(F)cccc2F)on1	38	.	.	.	.	/
CC(=O)Nc1ccc(OCC[n+]2cccc(C(N)=O)c2)cc1	.	.	.	.	.	/
CCn1c(C)nc2cc(C(=O)N/N=C/c3ccc(O)cc3)ccc21	.	.	.	.	.	/
Cc1ccc(NC(=S)NC(=O)c2ccccc2)cc1NC(=S)NC(=O)c1ccccc1	.	.	.	.	.	.
COc1cccc(C(=O)Nc2ccc3c(c2)C(=O)N(C)C[C@H](OC)[C@@H](C)CN(CC2CC2)[C@H](C)CO3)c1	/	.	/	/	.	.
Cc1nnsc1C(=O)Nc1cc(Cl)ccc1Cl	42	/	/	.	/	.
O=Cc1ccc(OCc2ccc3c(c2)OCO3)cc1	.	.	/	.	.	.
COc1ccc(C(=O)Nc2ccc3c(c2)OC[C@@H](C)N(Cc2cocn2)C[C@H](C)[C@H](OC)CN(C)C3=O)cc1	/	/	/	/	.	.
Cc1ccc(NC2=CC(=O)C(=O)c3ccccc32)cc1	73	/	.	.	/	.
O=C(NC1CCS(=O)(=O)C1)c1cccc(S(=O)(=O)N2CCCCCC2)c1 (stereo not drawn)	.	.	.	.	.	/
N#CCc1nc(CSc2nc3ccccc3s2)cs1	/	.	.	.	.	62
O=C(c1cccnc1)N1C[C@@H]2[C@H](c3ccccc31)[C@@H](CO)N2C(=O)C1CCOCC1	/	.	/	/	.	.
CC(C)CCn1cnc2c(NCc3ccccc3)ncnc21	/	/	.	.	/	46
COc1ccc2[nH]c3c(c2c1)CCn1c-3nc2ccccc2c1=O	41	/	.	/	.	.
NC(=O)CSc1nnc(NC(=O)C23CC4CC(CC(C4)C2)C3)s1	/	/	.	/	/	/
Cc1ccc(NC(=O)CNCc2ccccc2OCC(=O)Nc2ccc(I)cc2)cc1	/	/	/	.	/	/
Cc1cc(NC(=O)CSc2nc3c(c(=O)n2Cc2ccccc2)SC(C)C3)no1 (stereo not drawn)	.	.	.	.	.	46
Nc1n[nH]c(-c2ccc(F)cc2)n1	.	/	/	.	/	.
CC(=O)c1cccc(NC(=S)NCCc2ccc(F)cc2)c1	.	44	.	.	.	/
Cc1ccc(N/N=C2/CCCNC2=O)cc1	.	/	/	.	/	.
Cc1cc(NC(=O)CSc2nnc(-c3cccc(Cl)c3)o2)no1	.	.	.	.	.	.
O=C(NCCc1ccccc1)c1ccc(-c2cccnc2)c2ccoc12	.	.	/	.	.	44
O=C(NC1=NCCS1)c1ccc(Cl)c(S(=O)(=O)N2CCOCC2)c1	.	43	.	.	.	/
CCOC(=O)C(c1nc2ccccc2[nH]1)n1c(-c2ccccn2)nc2ccccc21 (stereo not drawn)	.	.	/	.	.	49.4
SMILES	Wnt bcat act	FGF22 binding	MITF act	SMARCA2 act	MLL AF4-AF9 inh	esBAF inh
O=C(C[C@@H]1CC[C@H](NC(=O)Nc2ccccc2)[C@@H](CO)O1)NCc1cccc(F)c1	/	.	/	/	.	.
COC(=O)C(=Cc1ccncc1)c1cccc2ccccc12	.	.	/	.	.	/
c1ccc(CSc2ccc(-c3cccnc3)nn2)cc1	.	.	89	.	.	59
CCCN(C)C[C@@H]1OCCCC[C@H](C)Oc2ccc(NC(=O)C3CCCCC3)cc2C(=O)N([C@@H](C)CO)C[C@@H]1C	/	.	/	/	.	.
CC(C)C(=O)Nc1ccc(-c2nc3ncccc3o2)cc1	37	.	/	.	.	.
CN1CCN(S(=O)(=O)c2ccc3ccccc3c2)CC1	.	.	.	.	.	.
CC(=O)Nc1ccc(-c2csc(NCc3ccco3)n2)cc1	/	/	123	.	/	/
C[C@@H]1CCCCO[C@@H](CN(C)S(=O)(=O)c2cn(C)cn2)[C@H](C)CN([C@H](C)CO)C(=O)c2cc(NC(=O)Nc3ccc4c(c3)OCO4)ccc2O1	/	.	/	/	.	60.2
COc1ccc(NC(=O)Nc2ccc3c(c2)CC(=O)N([C@@H](C)CO)C[C@H](C)[C@H](CN(C)Cc2ccc4c(c2)OCO4)O3)cc1	/	.	/	/	.	.
Cn1c(=O)c2nc3ccccc3nc2n(C)c1=O	.	43	.	.	.	.
C(=C\c1cc(/C=C/c2ccccc2)ncn1)/c1ccccc1	37	/	.	.	/	55
O=C(NC(=S)Nc1cccc(NC(=S)NC(=O)c2ccccc2)c1)c1ccccc1	.	.	.	.	.	66
CC(=O)c1cccc(NC(=S)NC(=O)c2ccc(C)cc2Cl)c1	/	.	.	.	.	60
O=C(Nc1nc(-c2ccc3c(c2)OCCO3)cs1)C1CCCC1	44	.	144	.	/	/
COc1ccc(-c2csc(NC(=O)c3ccc(OCC(=O)N4CCOCC4)c(OC)c3)n2)cc1OC	.	44	.	.	.	/
O=C(Nc1ccc2ccccc2n1)c1ccc(Cl)cc1	44.1	.	.	.	.	.
Cc1cccc(NC(=O)c2ncn3c2C(=O)N(C)CC3)c1	.	43	/	.	.	.
C/C(NC(=O)c1cccs1)=C1\C(=O)C[C@@H]2[C@H]1C2(C)C	.	/	.	.	.	44
O=C(Nc1cccc2cccnc12)c1ccc(Cl)cc1	.	.	/	.	.	44.9
CCCCN(CC)C(=O)c1cc2cc3ccc(OC)cc3nc2o1	58.3	/	.	.	/	88.2
CCCSc1nc2c(cnn2-c2ccccc2)c(=O)[nH]1	.	.	.	.	.	.
Cc1ccc(OCc2cc(C(=O)NC(C)Cc3cnccn3)no2)cc1C (stereo not drawn)	.	.	.	.	.	/
COc1ccc(-c2nn(-c3ccccc3)cc2C(=O)O)cc1	.	.	.	.	.	.
